Bioassay records deposited in PubChem by several laboratories.
Compounds with a hit are over-represented: about 2.9% of the library has one in this group of screens.
Mtb FBA inh: inhibitors of M. tuberculosis fructose-bisphosphate aldolase | P9WQA3 | purified M. tuberculosis FBA, fluorescence read-out | inhibition, % at 1 µM | actives 2.3% (n = 360,000) | AID 588726; in the data active = inhibition above about 27%;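 note: 0% = vehicle and 100% = reference inhibitor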
Target sequence (P9WQA3 whole entry, looked up): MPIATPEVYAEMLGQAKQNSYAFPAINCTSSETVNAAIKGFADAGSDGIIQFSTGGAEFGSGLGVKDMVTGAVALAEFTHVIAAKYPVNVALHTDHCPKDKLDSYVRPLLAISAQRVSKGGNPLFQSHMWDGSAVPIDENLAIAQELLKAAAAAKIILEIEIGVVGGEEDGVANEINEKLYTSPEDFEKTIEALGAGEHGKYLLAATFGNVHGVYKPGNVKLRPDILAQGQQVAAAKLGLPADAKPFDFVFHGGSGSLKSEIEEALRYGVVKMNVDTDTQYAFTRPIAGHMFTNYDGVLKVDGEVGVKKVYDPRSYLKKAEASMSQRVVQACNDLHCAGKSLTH
Mtb BioA inh: inhibitors of Mycobacterium tuberculosis BioA enzyme; purified M. tuberculosis BioA enzyme, plate reader; inhibition, % at 9.99 µM; actives 0.096% (n = 360,000); in the data active = inhibition above about 40%
Mtb hypoxia rep: Mtb hypoxia fluorescent reporter inhibition; fluorescence inhibition, % (no concentration beside the values); M. tuberculosis hypoxia-regulated fluorescent reporter, fluorescence; AID 1159583; actives 0.1% (n = 300,000); in the data active = fluorescence inhibition mostly above about 23%, no sharp cut-off; inactive = mostly below about 17%
FadD28 binding: blocks FadD28 binding to the bisubstrate probe. fluorescence polarization. inhibition, % at 12.5 µM. AID 588549. actives 0.22% (n = 360,000); in the data active = inhibition above about 8.5%, passing the limit was not always enough
GDH-TPI counter: counter-screen for M. tuberculosis FBA inhibitors: GDH-TPI coupled enzymes; GDH-TPI coupled enzyme counterscreen, NADH absorbance; inhibition, % at 4.8 µM; actives 1.2% (n = 360,000); AID 588335; in the data active = inhibition above about 30%;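 note: 0% = DMSO wells and 100% = wells lacking the enzyme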
* = called active by the depositor; . = no result given; + = active, no number.

SMILES	Mtb FBA inh	Mtb BioA inh	Mtb hypoxia rep	FadD28 binding	GDH-TPI counter
CC(C)NC(=O)Nc1ccc2c(c1)C(=O)N([C@H](C)CO)C[C@@H](C)[C@H](CN(C)S(=O)(=O)c1cccs1)O2	.	7	.	.	.
CO[C@H]1CC[C@H]2CCN(C)C(=O)[C@@H](C)N(C)C(=O)c3cccc(C#N)c3OC[C@H]1O2	.	0	.	.	.
CC(=O)c1ccc2c(c1)C1C(Cl)C(Sc3ccccc3[N+](=O)[O-])CC1C(C(=O)O)N2 (stereo not given)	-9	.	2	20*	14
CSc1nc(SCC(=O)O)c2c3c(sc2n1)COC(C)(C)C3	5	-1	7	0	14
CCOc1ccc(/C=N/Nc2cc(N3CCOCC3)nc(C)n2)c(O)c1	5	0	.	0	34*
C[C@@H]1CN([C@@H](C)CO)C(=O)c2cc(NC(=O)CCC(F)(F)F)ccc2O[C@@H](C)CCCCO[C@H]1CN(C)Cc1ccc2c(c1)OCO2	.	0	.	.	.
COc1ccc(C2C3=C(CC(C)(C)CC3=O)N(CC(=O)O)C3=C2C(=O)CC(C)(C)C3)cc1OC	-2	0	14	0	14
CC(C)OC(=O)/C(=C\C=C\c1ccccc1)NC(=O)c1ccccc1	-1	-1	.	1	46*
CC(C)C(=O)Nc1cc(-c2nc3ncccc3o2)ccc1Cl	6	0	16	-5	6
COc1ccc(-c2cc3ccc(O)cc3oc2=O)cc1	+	0	2	-1	27
CCCC#Cc1ccc2c(c1)O[C@H](CN(C)C(=O)Nc1ccccc1F)[C@@H](C)CN([C@@H](C)CO)S2(=O)=O	.	1	.	.	.
Cc1ccc(NC(=O)CNc2ccccc2N2CCCC2=O)cc1S(=O)(=O)N1CCOCC1	1	0	6	21*	2
Nc1ccc(C(=O)N/N=C2\CCCc3c2[nH]c2ccccc32)cc1	12	6	.	4	62*
COc1ccc(C2/C(=C(/O)c3ccccc3)C(=O)C(=O)N2c2ccccn2)cc1 (stereo not given)	1	-1	-4	1	11
N#CCCCCn1ccc(NC(=O)c2ccc(Cl)cc2O)n1	12	.	-12	0	32*
O=c1cc(-c2ccccc2)c2ccc(O)c(CN3CCCCC3)c2o1	8	5	-2	-4	0
COc1ccc2c(c1OC)c(=O)n1c3ccc(OC(C)C(=O)NCCCN4CCOCC4)cc3c3ccnc2c31 (stereo not given)	153*	6	.	-5	3
CCOC(=O)N1CCC(NC(=S)Nc2ccc3nc(N4CCN(CC)CC4)cc(C)c3c2)CC1	13	.	1	-3	35*
Cc1ccc(Nc2c(-c3ccc(N4CCOCC4)cc3)nc3ncccn23)cc1	3	0	-3	-3	31*
COC(=O)c1cnc2ccccc2n1	-1	-2	.	-2	3
O=C(Nc1cccc(F)c1)N1CCCCN2[C@@H](CO)[C@@H](c3ccc(C#Cc4cccnc4)cc3)[C@@H]2C1	.	1	.	.	.
COc1cc(OC)cc(-c2c(C#Cc3ccsc3)c3cc(-c4ccccc4OC)ccc3n2C)c1	19	-3	14	-2	39*
CCOc1c2ccc(C(=O)NCc3ccco3)cc2nn1CC	39*	1	-2	-4	7
Cn1c(C(C#N)=C(O)c2ccc(S(=O)(=O)N3CCCCC3)cc2)nc2ccccc21	.	.	-3	.	.
COc1ccccc1C=NNc1nc(C)cc(=O)[nH]1	0	-1	.	0	37*
SMILES	Mtb FBA inh	Mtb BioA inh	Mtb hypoxia rep	FadD28 binding	GDH-TPI counter
Cc1ccc(S(=O)(=O)N[C@H]2C=C[C@@H](CC(=O)NCc3ccccc3F)O[C@@H]2CO)cc1	.	1	.	.	.
CCCSc1nc2sc3c(c2c(=O)[nH]1)CCN(Cc1ccccc1)C3	86*	4	.	-8	8
Cc1c(N2C(=O)/C(=C/c3ccccc3)SC2=S)c(=O)n(-c2ccccc2)n1C	0	2	16	0	38*
CCNc1cc2oc(=O)c(CN3CCOCC3)c(C)c2cc1C	+	-1	6	-4	20
CCC(=NNC(=S)NC(C)C)c1ccc(OC)c(OC)c1	.	.	1	.	.
O=C(NCCc1ccccc1)c1nc2nc(-c3cccs3)cc(C(F)(F)F)n2n1	+	-2	-5	-2	31*
CC(=O)Oc1ccc2c3c(c(=O)oc2c1C)CCCC3	+	-2	-3	0	2
Cn1cccc1C(=O)NC(=O)COC(=O)CCNS(=O)(=O)c1ccc(Cl)cc1	4	0	-8	-2	-1
Cc1nc2c(c(=O)n1CCC(C)C)c1nc3ccccc3nc1n2CC1CCCO1 (stereo not given)	19	-1	-7	-1	5
CC(C)(C)c1ccc2c(c1)OC(C(=O)N/N=C\c1ccc(-c3cccc(C(=O)O)c3)o1)CO2 (stereo not given)	9	.	.	-1	39*
CC1CCCCN1Cc1ccc(-c2nnn(CC(=O)NC3CCCCC3)n2)cc1 (stereo not given)	-10	.	4	-2	62*
N#CC(C#N)=C1CCCc2sccc21	10	0	.	-5	33*
COc1ccc(C2CC(c3ccccc3)=NN2S(=O)(=O)c2ccccc2)cc1 (stereo not given)	2	-1	-6	-2	5
Cn1cncc1C#Cc1ccc2c(=O)c3ccccc3oc2c1	3	0	4	-2	41*
CC(=O)c1cc2c(C)cc(=O)oc2cc1O	9	0	-16	-3	17
COc1cc(C(C)=O)ccc1OC(=O)c1cc2cccc(OC)c2oc1=O	-2	-1	10	-1	57*
COc1ccc(CN(C)C[C@@H]2OCc3cn(nn3)CCCC(=O)N([C@H](C)CO)C[C@H]2C)cc1	.	-1	.	.	.
N#C/C(=C(/O)c1cc2ccccc2o1)c1nc2ccccc2s1	1	-2	1	2	9
CCc1cc(=O)oc2cc(OC(=O)CN3C(=O)NC4(CCCC4)C3=O)ccc12	+	0	.	-1	19
CO[C@H]1CN(C)C(=O)c2ccc(NC(=O)C3CCC3)cc2OC[C@@H](C)N(CC2CCCCC2)C[C@H]1C	.	5	.	.	.
COc1ccc(/C=N/n2c(=O)[nH]c3c([nH]c4ccc(F)cc43)c2=O)cc1CN1CCCCC1	82*	-1	.	-1	26
NC(=NO)c1ccccc1N1CCCCC1	.	.	5	.	.
O=c1cc(O)c2c(=O)n(-c3ccccc3)c3c(c2o1)CCCCC3	2	0	2	0	32*
C/C(=N\NC(=O)c1ccc(N/N=C(\C)c2ccc(O)cc2)cc1)c1ccc(O)cc1	2	.	.	-2	46*
CC(C)Cn1c(CNC(=O)c2ccccc2)nc2ccccc21	0	-4	1	3	-6
NC1=NCC(Cc2ccc(O)cc2)N1CCc1cccc2ccccc12 (stereo not given)	.	.	0	.	.
